High-throughput results deposited in PubChem BioAssay by several laboratories.
Rows were chosen to be rich in hits. Some 3.9% of all compounds tested hit in one or more screens of this group.
PHOSPHO1 inh: PHOSPHO1 (human) inhibition; inhibition, % at 13.3 µM; recombinant PHOSPHO1, absorbance phosphatase assay; Q8TCT1; 290,000 tested, 1.1% active; in the data active means inhibition above about 60%
Target sequence (Q8TCT1 whole entry, looked up): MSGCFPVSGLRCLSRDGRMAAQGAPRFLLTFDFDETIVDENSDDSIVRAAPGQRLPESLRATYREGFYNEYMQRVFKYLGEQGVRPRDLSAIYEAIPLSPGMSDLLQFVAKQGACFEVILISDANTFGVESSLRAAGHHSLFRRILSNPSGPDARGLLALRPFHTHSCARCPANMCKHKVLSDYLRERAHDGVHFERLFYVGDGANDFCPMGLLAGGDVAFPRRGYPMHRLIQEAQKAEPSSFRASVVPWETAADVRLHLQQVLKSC
TPT1 inhibitor: inhibitors of Candida albicans tRNA 2'-phosphotransferase TPT1; recombinant caTPT1, FP RNA substrate dephosphorylation; 300,000 tested, 0.81% active; inhibition, % at 5 µM;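 active means inhibition above the mean of all tested compounds plus 3 SD, set per screening campaign, cut at about 24% in these data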;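 further: plate controls were DMSO alone for no effect and ferristatin control at 100 nM for full effect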
SKKanGAS inh: SKKanGAS growth inhibition | S. pyogenes SKKanGAS, kanamycin growth, BacTiter-Glo, 6 h | inhibition, % at 7.5 µM | 300,000 tested, 1.3% active;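 active means mean replicate score, as percent of positive control median, at least 50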;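 further: strain carries kanamycin resistance gene driven by streptokinase promoter and grows in 40 µg/ml kanamycin; loss of luminescence reflects streptokinase promoter inhibition or plain growth inhibition; 0% = median of DMSO wells and 100% = positive control at its reference dose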
Rtt109 HAT inh: inhibitors of Candida albicans Rtt109/Vps75 histone acetyltransferase; purified Rtt109/Vps75, ThioGlo CoA-SH fluorescence, 4 h; 330,000 tested, 0.16% active; Q5AAJ8; inhibition, % at 34.9 µM;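 active means inhibition of at least 50% in every replicate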
Target sequence (Q5AAJ8 whole entry, looked up): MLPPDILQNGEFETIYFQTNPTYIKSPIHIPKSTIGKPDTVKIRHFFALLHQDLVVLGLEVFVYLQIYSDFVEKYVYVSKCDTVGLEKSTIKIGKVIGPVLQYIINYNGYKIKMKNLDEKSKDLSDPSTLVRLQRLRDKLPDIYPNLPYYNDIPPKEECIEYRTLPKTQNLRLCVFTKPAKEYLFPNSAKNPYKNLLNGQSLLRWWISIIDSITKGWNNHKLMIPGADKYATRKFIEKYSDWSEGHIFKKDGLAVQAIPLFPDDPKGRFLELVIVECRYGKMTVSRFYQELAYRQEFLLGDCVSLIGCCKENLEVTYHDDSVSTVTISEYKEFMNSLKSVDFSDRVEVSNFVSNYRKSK
WT yeast gro inh: growth inhibition of WT yeast, mitochondrial fusion screen. mitochondrial fusion phenotypic screen, WT strain. inhibition, % at 10 µM. 190,000 tested, 2.1% active. AID 1362; in the data active means inhibition above about 58%; tested in S. cerevisiae
Platelet DG rel: platelet dense granule release activity; human platelet-rich plasma, SFLLRN dense granule ATP release, luminescence; inhibition, %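 (compounds screened at 7.5 µM in platelet-rich plasma)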; 300,000 tested, 0.22% active; AID 1663;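 active means mean replicate score, as percent of positive control, at or above 50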
Starred values were filed as active, the others as inactive; ? = inconclusive; · = no result given.

SMILES | PHOSPHO1 inh | TPT1 inhibitor | SKKanGAS inh | Rtt109 HAT inh | WT yeast gro inh | Platelet DG rel
CCOC(=O)C1=C(C)N=c2s/c(=C\c3cccc(OCC(=O)O)c3)c(=O)n2C1c1ccccc1OC (stereo not drawn) | 23.9 | 1.8 | 10.3 | -3.0 | · | 3.0
CC(NC(=O)C12CC3CC(CC(C3)C1)C2)C(=O)NN=Cc1ccc([N+](=O)[O-])o1 (stereo not drawn) | · | · | · | 4.3 | · | ·
CC(C)C(=O)Nc1cc(S(=O)(=O)Nc2ccc(Cl)cc2)ccc1Cl | -1.8 | 2.9 | -3.6 | 19.6 | 73.8* | -0.1
Cc1occc1C(=O)N/N=C/c1ccc(N(C)C)cc1 | 3.8 | 2.0 | 8.1 | · | · | 77.9*
COc1cc(CNCc2ccccn2)ccc1OCc1ccc(Cl)c(Cl)c1 | 47.7 | 1.1 | -3.0 | 14.2 | 72.2* | 10.6
O=C(NCc1ccccn1)Nc1cccc(F)c1 | 47.9 | -3.3 | 25.2 | -5.1 | · | 28.4
O=C(COc1ccc(Cl)cc1Cl)NCc1ccco1 | 3.6 | -3.6 | 3.5 | -5.8 | -27.9 | -1.9
Cc1ccsc1C(=O)NCCC(c1ccccc1)c1ccccc1 | 16.7 | 3.0 | -9.1 | 1.5 | 67.1* | 1.7
Cc1ccc(Cl)cc1N1CCN(C(=S)NCCc2ccccc2)CC1 | -8.4 | 2.3 | 22.2 | 0.3 | 66.2* | -2.8
CCOc1ccc(NC(=O)CN(C)C(=O)c2ccccc2Cc2ccccc2)cc1OCC | · | · | · | 13.5 | · | ·
O=C(Cc1ccc2c(c1)OCCO2)Nc1cccc(S(=O)(=O)N2CCOCC2)c1 | · | · | · | 1.7 | · | ·
COCCN(C(=S)Nc1cccc(C)c1)C(C)c1cccs1 (stereo not drawn) | -3.5 | -1.0 | -7.3 | 6.8 | 58.9* | 6.7
COc1ccc(-c2cc3nnc(-c4ccccc4)nc3s2)cc1 | -10.5 | -2.3 | 3.7 | 9.6 | -2.7 | 11.9
COCCN1Cc2cccc(C(=O)Nc3ccc(-c4nc5ccccc5[nH]4)cc3)c2C1=O | -6.6 | 0.9 | 5.0 | 55.3* | 5.4 | -0.3
CC(C)=C1C(=O)NN(c2ccc(F)c(Cl)c2)C1=O | 30.7 | 16.9 | -1.4 | 23.8 | 3.2 | 1.2
COc1ccc(-c2nc(C#N)c(NC(C)c3ccccc3)o2)cc1OC (stereo not drawn) | 17.6 | 2.6 | -2.8 | 9.8 | 2.0 | 69.9*
CC(C)Sc1cc(N2CCOCC2)nc(-c2ccccc2)n1 | -10.6 | -0.2 | -4.0 | -3.8 | -21.7 | 8.8
CC(C)OCCCn1c(=S)[nH]c2cc3c(cc2c1=O)OCO3 | 88.3* | 0.0 | 9.6 | -6.0 | 10.1 | -8.5
CC1Cc2ccccc2N1C(=S)NC(=O)c1cccc(Br)c1 (stereo not drawn) | -5.1 | -1.9 | 93.2* | 4.4 | 59.7 | -15.7
CC1(C(=O)OCC(=O)Nc2ccc(S(=O)(=O)N3CCOCC3)cc2)CC1(Cl)Cl (stereo not drawn) | · | · | · | -6.3 | · | ·
O=C(NNC1=C(C(=O)C(F)(F)F)CCC1)c1ccc(Cl)cc1 | 9.9 | -3.0 | 101.0* | -6.4 | 8.4 | -5.3
CCSc1cc(N2CCCC2)nc(-c2ccccc2)n1 | 30.0 | 2.8 | ? | 7.2 | · | 8.6
S=C(NCCC(c1ccccc1)c1ccccc1)Nc1cccc(Cl)c1 | 17.9 | -3.7 | 101.7* | 13.0 | 80.2* | 10.9
O=C(Nc1cccc(Cl)c1N1CCOCC1)c1cccs1 | 36.6 | 1.8 | -0.1 | 3.5 | · | 0.3
Cc1[nH]c(-c2ccccn2)nc(=S)c1Cl | -103.5 | -2.9 | 88.2* | 20.6 | · | -5.8
SMILES | PHOSPHO1 inh | TPT1 inhibitor | SKKanGAS inh | Rtt109 HAT inh | WT yeast gro inh | Platelet DG rel
COc1ccc(CNC(=O)CN(c2cccc([N+](=O)[O-])c2)S(C)(=O)=O)cc1 | 37.0 | -2.4 | 6.1 | -2.1 | -8.9 | 15.2
O=C(OCc1csc(-c2ccccc2)n1)c1cccs1 | 63.2* | 1.4 | 3.4 | 8.2 | 48.2 | -8.9
CCOC(=O)C(OC(=O)c1sc(=S)n(C)c1C)C(C)=O (stereo not drawn) | 36.3 | -5.2 | -6.9 | -1.0 | -2.3 | 50.1*
Cc1ccc2cc(CN(C(=O)c3ccco3)c3ccccc3)c(=O)[nH]c2c1 | 15.9 | -2.2 | -11.9 | 3.3 | -2.1 | -5.9
COc1ccc(-c2nc(N)ncc2-c2ccc(OC)c(OC)c2)c(O)c1 | 18.5 | · | -0.3 | -4.4 | · | 5.7
O=C(O)CN1C(=O)/C(=C\c2cc(Br)ccc2OCc2ccc([N+](=O)[O-])cc2)SC1=S | · | 0.6 | 32.1 | -10.4 | · | 7.4
Fc1cccc2sc(Nc3nnc(-c4ccccc4)o3)nc12 | 0.5 | -3.9 | 87.4* | -1.8 | 4.8 | 9.9
Cc1ccc(F)c([C@H]2C3C=CCC(c4ccccc4)C3C(=O)N2Cc2ccccc2)c1 (stereo partly drawn) | 39.7 | -0.1 | 50.0* | 20.7 | · | -1.8
CCOC(=O)CCC(=O)O[C@H]1[C@H](O[C@@H]2[C@@H](C)[C@H](O[C@H]3C[C@@](C)(OC)[C@@H](O)[C@H](C)O3)[C@@H](C)C(=O)O[C@H](CC)[C@@](C)(O)[C@H](O)[C@@H](C)C(=O)[C@H](C)C[C@@]2(C)O)O[C@H](C)C[C@@H]1N(C)C | 3.5 | -2.0 | 104.7* | -16.0 | 38.5 | 6.3
Cc1cccc(NC(=O)c2nc[nH]c2C(=O)N2CCN(c3ccccc3)CC2)c1 | · | · | · | -1.4 | · | ·
c1ccc(N(c2ccccc2)c2nc(-n3ccnc3)nc(-n3ccnc3)n2)cc1 | 18.2 | -0.6 | 11.6 | 4.6 | 98.1* | 7.3
Cc1nn(-c2ccccc2)c(C)c1NC(=O)COC(=O)c1cc(Br)ccc1O | · | 3.2 | -5.4 | 2.3 | · | 0.8
COc1ccc(CC(=O)OCC(=O)Nc2ncc(Cl)c(C)c2Cl)cc1 | · | · | · | 0.7 | · | ·
COc1ccccc1CN(C)C(=O)c1ccc(S(=O)(=O)NCc2ccco2)cc1 | · | · | · | 2.5 | · | ·
CCc1n[nH]c(=S)n1/N=C/c1ccc(N(C)c2ccccc2)cc1 | 45.6 | 1.3 | 9.2 | 2.8 | 72.4* | -15.8
CN(C(=O)c1cccc(NC(=O)Cc2ccc(NC(=O)C3CCCN(C(=O)C4CCCC4)C3)cc2)c1)C1CCCCC1 (stereo not drawn) | · | · | · | -2.2 | · | ·
COc1ccc(CNC(=O)[C@H](C)NC(=O)C2CCN(S(=O)(=O)c3ccc(F)cc3)CC2)cc1 | 45.3 | 1.0 | 0.4 | -10.3 | · | -0.6
O=C(NN=Cc1c(O)ccc2ccccc12)c1ccncc1 | · | · | · | 7.7 | · | ·
Cc1ccnc(NC(=O)CSc2cc(=O)n(C)c3ccccc23)c1 | 63.2* | 1.0 | -5.1 | 0.6 | -10.3 | -8.0
O=C(COC(=O)c1c(F)cccc1Cl)NCC1CCCCC1 | · | · | · | -13.9 | · | ·
CC1C/C(=N\NC(=S)NCc2ccccc2)CC(C)(C)C1 (stereo not drawn) | 75.5* | 0.0 | ? | -7.4 | 64.2* | 5.8
O=C(O)c1ccc(COc2ccc(/C=N/NC(=O)c3cccs3)cc2)cc1 | 76.8* | -2.7 | 5.1 | -19.7 | 1.1 | 0.1
CCn1cc(/C=C/C(=O)c2ccc(O)cc2)c(C)n1 | 60.1* | -2.5 | -1.8 | 15.3 | 7.9 | 21.7
COc1ccc(C(=O)Nc2ccccc2C(=O)Nc2ccc(C(=O)O)cc2)cc1 | 8.8 | -0.7 | 3.8 | 3.9 | · | 4.3
O=C(NCCSc1ccccn1)c1ccc(Cl)cc1 | 6.7 | 3.9 | 6.2 | 8.4 | -9.6 | 3.3
C[C@H]1c2cccc(O)c2C(O)=C2C(=O)[C@]3(O)C(O)=C(C(N)=O)C(=O)[C@@H](N(C)C)[C@@H]3[C@@H](O)[C@@H]21 | -0.6 | -1.8 | 96.8* | 18.3 | · | 3.3
CCOC(=O)c1c(C)c(-c2ccccc2)n(CC(=O)N2CCCC2)c1C | 0.3 | -4.2 | -0.9 | 3.0 | 12.2 | 55.7*
